{"source": "PubChem BioAssay (NCATS)", "note": "Inconclusive results are not listed. Active and inactive are the calls of the source. The call rests on the fitted dose curve; in most records, active means well fitted cell-killing curve with a large enough effect; inconclusive means small, poorly fitted or top-dose-only effect; inactive means flat fitted curve, though single readings scatter. Where a SMILES comes first, the peptide text is derived from it. Bridges are numbered along the chain shown (N, C = ends). [ ]: non-standard residue; d: D form. hArg = N=C(N)NCCCC[C@H](N)C(=O)O; Mpa = O=C(O)CCS", "data": [{"assay": "qHTS of pediatric cancer cell lines to identify multiple opportunities for drug repurposing: Primary screen for control Hh wild type fibroblast cells (AID 1347106);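 further: on the % scale 0 is the no-effect control and ±100 the full control effect; a drop in luminescence marks cytotoxicity and a rise apparent proliferation; nearly all actives have a fitted effect of over 55% in size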", "details": "Hh wild-type fibroblast viability, CellTiter-Glo luminescence, 48 h; series mostly up to 46 µM", "source_text": "Drug repurposing or repositioning has been offered as a strategy for drug development in oncology programs. This approach has special potential for childhood cancers and other rare or orphan diseases, where the expected return on new drug development has been a disincentive to pharmaceuticals.\nIn this project we exploit the poly-pharmacology of drugs to discover new indications via phenotypic screening of a panel of 19 well-characterized cell lines derived from solid tumors seen in children and adolescents. The goal is to identify approved drugs with previously unrecognized anticancer properties that has the potential to reveal new mechanisms and biological processes involved in carcinogenesis or drug resistance. We employed a titration-based paradigm (quantitative high-throughput screening or qHTS), where all compounds were tested at multiple concentrations for their effect on cell viability. Concentration-response curves (CRCs) were derived directly from the primary screen, and both potency and efficacy values were used to identify compounds with robust bioactivity profiles. We screened the NIH Chemical Genomics Center (NCGC) Pharmaceutical Collection (NPC) and Mechanism Interrogation Plate (MIPE) small molecule collections of approved and investigational compounds against these cell lines; and measured metabolically active cells after 48 hours of compound treatment as a proxy for cell viability.\nAssay Submitter: Nathalia J. Martinez, National Center for Advancing Translational Sciences, National Institutes of Health, Rockville, MD, USA; email: natalia.martinez@nih.gov\n[1] Shen, M et al. Quantitative high-throughput phenotypic screening of pediatric cancer cell lines identifies multiple opportunities for drug repurposing. Oncotarget 2017 Dec 19;9(4):4758-4772. PMID 29435139.\nThe cells were obtained from University of North Carolina (UNC), Pediatric Preclinical Testing Program (PPT), and Coriell Institute (CI).\nqHTS cell viability assay:\nCells were assayed in growth media at a density of 500-1,000 cells/well. Five microliters of cells were dispensed into 1,536-well, white, solid-bottom, TC-treated plates (Greiner Bio One) using a multidrop dispenser and incubated at 37 degrees C, 5% CO2, under a humidified atmosphere for 5 hours. Twenty-three nanoliters of compounds and controls (neutral control DMSO or positive control bortezomib at final concentration of 2.3 µM) were subsequently transferred by Kalypsys pintool. For primary screens, the MIPE collection was tested at 11-point dilutions (final concentrations range from 0.78 nM to 46 µM) and the NPC collection at 8-point dilutions (final concentrations range from 0.59 nM to 46 µM). Compounds tested in follow-up screens were assayed at 11-point dilutions. Cells were incubated for 48 hours, followed by addition of 3 µL of CellTiter-Glo (Promega). After a 15 min incubation at room temperature, samples were analyzed for luminescence intensity using a ViewLux High-throughput CCD imager equipped with clear filters.", "values": [{"smiles": "CCCCCCCCCCC(CO)CCCCCCCC", "note": "(stereo not given)", "outcome": "inactive"}, {"smiles": "Nc1c2c(nc3c1CCC3)CCCC2", "outcome": "inactive"}, {"smiles": "CCCCCCCC(=O)OCC(COC(=O)CCCCCCC)OC(=O)CCCCCCC", "outcome": "inactive"}, {"smiles": "Cn1c(=O)c2c(ncn2CCO)n(C)c1=O", "outcome": "inactive"}, {"smiles": "NC(=O)CCCCC1CCSS1", "note": "(stereo not given)", "outcome": "inactive"}, {"smiles": "COc1ccc(C(=O)NCc2ccc(OCCN(C)C)cc2)cc1OC", "outcome": "inactive"}, {"smiles": "CCCCCCCCCCOc1cc2c(=O)c(C(=O)OCC)c[nH]c2cc1OCC", "activity change, negative = cytotoxic": "1.24% [at 4.84 µM] (inactive)"}, {"smiles": "CC(C(=O)O)c1ccc2c(c1)Cc1cccnc1O2", "note": "(stereo not given)", "outcome": "inactive"}, {"smiles": "C[N+]1(C)CCCC(OC(=O)C(O)(c2ccccc2)c2ccccc2)C1", "note": "(stereo not given)", "outcome": "inactive"}, {"smiles": "C=CCOc1ccccc1OCC(O)CNC(C)C", "note": "(stereo not given)", "outcome": "inactive"}, {"smiles": "O=c1[nH]cnc2nc[nH]c12", "outcome": "inactive"}, {"smiles": "COc1ccc(Cc2cnc(N)nc2N)cc1OC", "outcome": "inactive"}, {"smiles": "COc1ccc2cc(CCC(C)=O)ccc2c1", "outcome": "inactive"}, {"smiles": "CC(N)CCCC(C)(C)O", "note": "(stereo not given)", "outcome": "inactive"}, {"smiles": "O=C(O)CCCc1ccccc1", "outcome": "inactive"}, {"smiles": "Cc1cc(NC(=O)C2=C(O)c3ccccc3S(=O)(=O)N2C)no1", "outcome": "inactive"}, {"smiles": "CC(=O)NCc1c(I)c(NC(C)=O)c(I)c(C(=O)O)c1I", "outcome": "inactive"}, {"smiles": "COC(=O)c1ccc(O)cc1", "outcome": "inactive"}, {"smiles": "O[C@@H]1CO[C@H]2[C@@H]1OC[C@@H]2O", "outcome": "inactive"}, {"smiles": "CN(C/C=C/C#CC(C)(C)C)Cc1cccc2ccccc12", "outcome": "inactive"}, {"smiles": "CC(=O)Nc1ccc(C(=O)O)cc1", "outcome": "inactive"}, {"smiles": "C=CCSCC1Nc2cc(Cl)c(S(N)(=O)=O)cc2S(=O)(=O)N1", "note": "(stereo not given)", "outcome": "inactive"}, {"smiles": "OCC(O)CS", "note": "(stereo not given)", "outcome": "inactive"}, {"smiles": "CCN(CC)CCOC(=O)C(c1ccccc1)c1ccccc1", "outcome": "inactive"}, {"smiles": "CCCCCCCCCCCCCCCCC(C(=O)O)C(O)(CC(=O)O)C(=O)O", "note": "(stereo not given)", "outcome": "inactive"}, {"smiles": "O=C(OOC(=O)c1ccccc1)c1ccccc1", "outcome": "inactive"}, {"smiles": "Nc1ncnc2c1ncn2[C@@H]1O[C@H](COP(=O)(O)O)[C@@H](O)[C@H]1O", "outcome": "inactive"}, {"smiles": "Cc1cc(C)nc(NS(=O)(=O)c2ccc(N)cc2)n1", "outcome": "inactive"}, {"smiles": "COc1ccccc1OCC(O)CO", "note": "(stereo not given)", "outcome": "inactive"}, {"smiles": "CN(C(=O)c1c(O)c2ccccc2n(C)c1=O)c1ccccc1", "outcome": "inactive"}, {"smiles": "O=C1c2cccc(O)c2C(=O)c2c(O)cccc21", "outcome": "inactive"}, {"smiles": "CCC(C)(CN(C)C)OC(=O)c1ccccc1", "note": "(stereo not given)", "outcome": "inactive"}, {"smiles": "CCCCCOC(=O)Nc1nc(=O)n([C@@H]2O[C@H](C)[C@@H](O)[C@H]2O)cc1F", "outcome": "inactive"}, {"smiles": "CCOC(=O)[C@H](CCc1ccccc1)N[C@@H](C)C(=O)N1Cc2cc(OC)c(OC)cc2C[C@H]1C(=O)O", "outcome": "inactive"}, {"smiles": "CCN(CC)CC1CCCCN1CC(=O)N1c2ccccc2C(=O)Nc2cccnc21", "note": "(stereo not given)", "outcome": "inactive"}, {"smiles": "NC(=O)[C@@H]1CSSCCC(=O)N[C@@H](CCCCN=C(N)N)C(=O)NCC(=O)N[C@@H](CC(=O)O)C(=O)N[C@@H](Cc2c[nH]c3ccccc23)C(=O)N2CCC[C@H]2C(=O)N1", "note": "([Mpa][hArg]GDWPC-NH2; disulfide 1-7)", "outcome": "inactive"}, {"smiles": "CN1C(=O)CC(c2ccccc2)C1=O", "note": "(stereo not given)", "outcome": "inactive"}, {"smiles": "CCCCOC(=O)c1ccc(N)cc1", "outcome": "inactive"}, {"smiles": "O=C(CN1CCNCC1)NC1CCCCC1", "outcome": "inactive"}, {"smiles": "Cc1ncc(CO)c(CN)c1O", "outcome": "inactive"}]}]}
